The nature of assay [1]: P-glycoprotein substrates identified in KB-3-1 adenocarcinoma cell line, qHTS therapeutic library screen (AID 1346986). Further: nearly all actives have a fitted effect of over 60% in size.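 Further: potency is for cytotoxicity meaning loss of cell viability.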 As to conditions: KB-3-1 parental cells viability, CellTiter-Glo, 72 h; series mostly up to 44.5 µM. In outline:
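Dose-response cytotoxicity, KB-3-1 vs P-gp-high KB-8-5-11, no colchicine in assay medium. Read: CellTiter-Glo at 72 h.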
(In qHTS, concentration-response curves come from the screen itself.)

The nature of assay [2]: P-glycoprotein substrates identified in KB-8-5-11 adenocarcinoma cell line, qHTS therapeutic library screen (AID 1346987). Further: nearly all actives have a fitted effect of over 65% in size. On activity change, negative = cytotoxicity: on the % scale 0 is the no-effect control and ±100 the full control effect. As to conditions: KB-8-5-11 (P-gp overexpressing) viability, CellTiter-Glo, 72 h; series mostly up to 44.5 µM. In outline: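 Human cervical adenocarcinoma KB-8-5-11 cells, selected in colchicine to over-express P-gp and assayed without it, were exposed for 72 h to titrated compounds. An ATP-based luminescent viability signal gave AC50.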

Structures are written as SMILES. “And” between values parts separate entries of the source, which are not always exact repeats. Equal values may be shown once. Inconclusive results are not listed. Unmarked numbers belong to inactive results. The source made the active and inactive calls. The call rests on the fitted dose curve; in most records, active means well fitted curve in the direction sought with a large enough effect; inconclusive means small, poorly fitted or top-dose-only effect, or another doubt; inactive means no such curve, though single readings can be large; an effect the other way counts as inactive or inconclusive.
Potency means the concentration at half of the fitted maximal effect.

As for `C=C1C(=O)OC2CC(C)C(CCC(C)O)=CCC12` (configuration not stated), the Potency result in assay [1] and in assay [2] was “inactive” each time.
`CCN1CCC[C@@H]1CNC(=O)c1ccc2c(c1)NC(=O)c1cccc(C)c1S2`: the Potency entry in assay [1] and in assay [2] was “inactive” in each case.
For `COc1cc(OC)c2c(=O)[nH]c(-c3cc(C)c(OCCO)c(C)c3)nc2c1`, the Potency result in assay [1] and in assay [2] was “inactive” in each case.
In the case of `COC1=CC(=O)C=C(C)C12Oc1c(Cl)c(OC)cc(OC)c1C2=O` (configuration not stated), the Potency entry in assay [1] and in assay [2] was “inactive” in each case.
Consider `C=C(C)C1=C[C@@]2(C)C(=CC1=O)CC[C@@H](O)[C@@H]2C`, for which the Potency result in assay [1] and in assay [2] was “inactive” each time.
Regarding `CC1(C)C2CCC(CO[C@@H]3O[C@H](CO[C@@H]4OC[C@](O)(CO)[C@H]4O)[C@@H](O)[C@H](O)[C@H]3O)C1C2` (some centres not stated), the Potency result in assay [1] and in assay [2] was “inactive” throughout.
As to `CC#CC(=O)Nc1ccc2ncnc(Nc3cccc(Br)c3)c2c1`, the figures for the Potency in assay [1] and in assay [2] were 10.3 µM (active) and 11.6 µM (active), respectively.
For `CC(C)C[C@@H](N)C(=O)N[C@H]1C(=O)N[C@@H](CC(N)=O)C(=O)N[C@H]2C(=O)N[C@H]3C(=O)N[C@H](C(=O)N[C@H](C(=O)O)c4cc(O)cc(O)c4-c4cc3ccc4O)[C@H](O)c3ccc(c(Cl)c3)Oc3cc2cc(c3O[C@@H]2O[C@H](CO)[C@@H](O)[C@H](O)[C@H]2O[C@H]2C[C@](C)(N)[C@H](O)[C@H](C)O2)Oc2ccc(cc2Cl)[C@H]1O`, in that order: “inactive” and “inactive”.
For `C[C@H](Nc1cc2c(-c3ccc4c(c3)OCO4)noc2cn1)c1ccccc1`, in that order: “inactive” and “inactive”.
As for `CCC(C)C(=O)OC12C(OC(C)=O)C(C)C3(O)C(C=C(CO)CC4(O)C(=O)C(C)=CC43)C1C2(C)C` (configuration not stated), the Potency entry in assay [1] and in assay [2] was “inactive” each time.
Take `CC(=O)O[C@@H]1C2=C(O)C(=O)[C@](C)(OC(C)=O)C(=O)C2=CO[C@@]12O[C@@H](C)CC[C@H]2OC(C)=O`: the Potency entry in assay [1] and in assay [2] was “inactive” each time.
Take `COc1cc(O)c2c(c1)/C=C/C[C@H](O)[C@H](O)C(=O)/C=C\C[C@H](C)OC2=O`: the Potency in assay [1] is 6.51 µM (active); in assay [2], 9.2 µM (active) and 8.2 µM (active).
Turning to `COc1ccc(CN2CCN(CCCSc3cc(C(C)(C)C)c(O)c(C(C)(C)C)c3)CC2)c(OC)c1OC`, in assay [1], the outcome is “inactive [at 9.29 µM]”. Besides, the activity change, negative = cytotoxicity in assay [2] was -16.1% [at 9.29 µM].
Consider `C=C1C(=O)OC2/C=C(\CO)CC/C=C(\C=O)C(OC)C(OC(=O)C(C)CC)C12` (configuration not stated), for which the Potency result in assay [1] and in assay [2] was “inactive” throughout.
Take `CC(=O)O[C@@H]1CC2C(C)(C)C(=O)C=C[C@]2(C)C2CC[C@@]3(C)[C@H](c4ccoc4)OC(=O)[C@H]4O[C@]43[C@@]21C` (some centres not stated): the Potency entry in assay [1] and in assay [2] was “inactive” in each case.
As to `CCN(CC)C(=O)C(c1ccccc1)N1CCN(c2ccc(NC(=O)c3ccccc3-c3cccnc3)cc2F)CC1` (configuration not stated), the Potency entry in assay [1] and in assay [2] was “inactive” in each case.
Consider `C=C1C(=O)OC2/C=C(\CO)CC/C=C(\C=O)C(O)C(OC(=O)C(C)CC)C12` (configuration not stated), for which the Potency entry in assay [1] and in assay [2] was “inactive” each time.
For the compound `CC(CCC1(O)OC2CC3C4CC=C5C[C@@H](O[C@@H]6O[C@H](CO)[C@@H](O[C@@H]7O[C@@H](C)[C@H](O)[C@@H](O)[C@H]7O)[C@H](O)[C@H]6O[C@@H]6O[C@@H](C)[C@H](O)[C@@H](O)[C@H]6O)CC[C@]5(C)C4CC[C@]3(C)[C@@]2(O)[C@@H]1C)CO[C@@H]1O[C@H](CO)[C@@H](O)[C@H](O)[C@H]1O` (some centres not stated), in assay [1], the outcome was “inactive [at 9.29 µM]”. Besides, in assay [2], the activity change, negative = cytotoxicity is -2.5% [at 9.29 µM].
On to `CC(C)C[C@H](CO)Nc1nc(S[C@@H](C)c2ccccc2)nc2nc(N)sc12`, for which the Potency result in assay [1] and in assay [2] was “inactive” throughout.
Consider `C=C1C(=O)O[C@@H]2/C=C(/C)[C@@H](OC(C)=O)C/C=C(\C)C[C@@H](OC(=O)/C(=C/CO)CO)[C@@H]12`, for which the Potency entry in assay [1] and in assay [2] was “inactive” each time.
With `C1=C/COCc2cc(ccc2OCCN2CCCC2)Nc2nccc(n2)-c2cccc(c2)COC/1`, the Potency was 4.61 µM (active) in assay [1]; 4.61 µM (active) and 7.31 µM (active) in assay [2].
As to `NC(=O)c1ccccc1Nc1ccnc(Nc2cccc(O)c2)n1`, the results for the Potency in assay [1] and in assay [2] were 1.3 µM (active) and 8.2 µM (active), respectively.
Regarding `COc1cc2ncc(-c3ccccc3)nc2cc1OC`, the figures for the Potency in assay [1] and in assay [2] were 7.31 µM (active) and 8.2 µM (active), respectively.
Take `O=C1NC(=O)C(c2cnc3ccccn23)=C1c1cn2c3c(cc(F)cc13)CN(C(=O)N1CCCCC1)CC2`: the Potency in assay [1] is 5.8 µM (active); in assay [2], 16.4 µM (active).
For the compound `CCC(C)/C=C(C)/C=C/C1=CC2=C(Cl)C(=O)C(C)(OC(C)=O)C(=O)C2(O)C(OC)O1` (configuration not stated), the Potency entry in assay [1] and in assay [2] was “inactive” throughout.
Take `COc1c(C(C)C)c(O)c(O)c2c1C(OC)[C@H]1OC(=O)[C@@]23CCCC(C)(C)[C@H]13` (some centres not stated): the Potency entry in assay [1] and in assay [2] was “inactive” each time.

Source of the values: PubChem BioAssay (NCATS).
